Compound activity from PubChem BioAssay.
C diff HTS: inhibitors of Clostridium difficile growth; Clostridium difficile clinical isolate growth, OD600, 24 h; stronger effect = lower value; growth activity, negative = inhibition, % at 16 µg/mL (by protocol); actives 0.25% (n = 86,000); AID 1259249;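 active means mean growth activity at or below -80% and every replicate also at or below -80%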;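 further: 0% = DMSO wells and -100% = levofloxacin 16 µg/mL wells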
Pf Dd2 inh: inhibitors of Plasmodium falciparum Dd2 growth. activity change, % at 10 µM. actives 2.3% (n = 94,000). P. falciparum Dd2 growth, SYBR Green, 72 h; stronger effect = lower value; in the data active means activity change below about -80%
Active calls of the source: *; x = no result shown; ! = repeats disagree. Most compounds without a hit are left out; they make up all but 2.4% or so of the library.

SMILES	C diff HTS	Pf Dd2 inh
COc1ccccc1C#Cc1ccc2c(c1)[C@H]1[C@H](CCN1C(=O)c1ccccc1)[C@H](CO)N2	2	-4
COc1ccc2c3c(n(C)c2c1)[C@@H](CO)N(CC1CCCCC1)CC31CCN(Cc2nccs2)CC1	6	-90*
CCCN(C)C[C@H]1OCCCC[C@@H](C)Oc2ccc(NC(=O)Nc3ccc4c(c3)OCO4)cc2C(=O)N([C@H](C)CO)C[C@@H]1C	5	-86*
C[C@H](CO)N1C[C@H](C)[C@@H](CN(C)Cc2ccc(C(=O)Nc3ccccc3N)cc2)Oc2ccc(NS(=O)(=O)c3cccs3)cc2CC1=O	-10	-13
CN(C)CC(=O)N[C@@H]1CC[C@@H](CCNC(=O)C2CC2)O[C@H]1CO	3	25
O=C(C[C@@H]1CC[C@H]2[C@@H](COC[C@H](O)CN2C(=O)Nc2ccccc2)O1)NCCCN1CCOCC1	x	5
C[C@@H]1CN([C@@H](C)CO)C(=O)c2cccc(NC(=O)Nc3ccc(C(F)(F)F)cc3)c2O[C@@H]1CN(C)Cc1ccc(Oc2ccccc2)cc1	-96*	-72
Cc1noc(C)c1NC(=O)N(C)C[C@H]1Oc2c(NC(=O)Nc3ccc(C(F)(F)F)cc3)cccc2C(=O)N([C@@H](C)CO)C[C@H]1C	x	-86*
Cc1ccc(S(=O)(=O)N(C)C[C@@H]2OCCCC[C@H](C)Oc3ccc(NC(=O)C4CCCCC4)cc3C(=O)N([C@H](C)CO)C[C@H]2C)cc1	x	-86*
CCN1[C@H](C(=O)NC2CCC2)[C@@H](CO)[C@@H]2Cn3c(ccc(-c4ccc(OC)cc4)c3=O)[C@@H]21	4	-1
O=C(Nc1ccccc1)N1C[C@@H]2N[C@H](C1)C2c1ccc(-c2ccccc2)cc1 (stereo partly drawn)	62	-1
COc1ccc2c3c(n(C)c2c1)[C@H](CO)N(Cc1ccc(Cl)cc1)CC31CN(CC2CC2)C1	22	-58
CCCNC(=O)N1[C@H](C#N)[C@H](c2ccccc2)[C@H]1CO	-10	-39
Fc1ccc(-c2ccc(C3[C@@H]4CN(Cc5ccccc5)C[C@H]3N4)cc2)cc1 (stereo partly drawn)	-94*!	-82*!
C[C@@H]1CN([C@@H](C)CO)C(=O)Cc2cc(NC(=O)CCCCCC(=O)Nc3ccccc3N)ccc2O[C@H]1CN(C)C(=O)Nc1ccc(F)cc1	-3	0
CCC(=O)N1[C@@H](C#N)[C@@H](c2ccccc2-c2cccc(C)c2)[C@@H]1CO	9	-25
C[C@@H]1CN([C@@H](C)CO)C(=O)Cc2cc(NS(=O)(=O)c3ccc(Cl)cc3)ccc2O[C@@H]1CN(C)Cc1ccc(C(=O)Nc2ccccc2N)cc1	9	-82*
N#C[C@H]1[C@H](c2ccc(C#CC3CCCC3)cc2)[C@H](CO)N1C(=O)Nc1ccc(F)cc1	-11	-30
CNC(=O)C[C@H]1CC[C@@H]2[C@@H](COc3ccc(NC(=O)c4ccccc4OC)cc3C(=O)N2C)O1	7	-32
O=C(C1CCCC1)N1C[C@@H]2N[C@H](C1)C2c1ccc(/C=C/c2ccccc2)cc1 (stereo partly drawn)	4	-17
C[C@H]1CN([C@@H](C)CO)C(=O)c2c(c3ccccc3n2C)-c2ccccc2CO[C@@H]1CN(C)S(=O)(=O)c1ccsc1	4	-80*
C[C@H]1CN([C@@H](C)CO)C(=O)c2cc(NC(=O)CCC(F)(F)F)ccc2O[C@@H]1CN(C)C(=O)NC1CCCCC1	4	-2
C[C@H](CO)N1C[C@H](C)[C@@H](CN(C)Cc2ccc3c(c2)OCO3)Oc2cc(C#CCN(C)C)ccc2S1(=O)=O	2	-16
COc1ccc(C#Cc2ccc3c(c2)O[C@H](CN(C)S(=O)(=O)c2ccccc2F)[C@H](C)CN([C@@H](C)CO)S3(=O)=O)cc1	-1	-69
C[C@H](CO)N1C[C@H](C)[C@@H](CN(C)S(=O)(=O)c2ccccc2)OCCCC[C@H](C)Oc2ccc(NC(=O)C3CCCCC3)cc2C1=O	-6	-53
SMILES	C diff HTS	Pf Dd2 inh
C[C@H](CO)N1C[C@H](C)[C@H](CN(C)C(=O)Nc2ccc(C(F)(F)F)cc2)OCCCC[C@H](C)Oc2ccc(NC(=O)c3ccccc3)cc2C1=O	6	-82*
COc1ccccc1NC(=O)N1CC[C@@H]2[C@H]1c1cc(C#Cc3ccc(F)cc3)ccc1N(C)[C@@H]2CO	-1	-32
C[C@@H]1CN([C@@H](C)CO)C(=O)c2cc(NC(=O)Nc3cccc4ccccc34)ccc2O[C@@H](C)CCCCO[C@@H]1CN(C)S(=O)(=O)c1cccs1	0	-90*
Cc1ccc(S(=O)(=O)N(C)C[C@@H]2OCc3ccccc3-c3c(n(C)c4ccccc34)C(=O)N([C@@H](C)CO)C[C@H]2C)cc1	x	-81*
C[C@@H]1CCCCO[C@@H](CN(C)Cc2ccc(C(F)(F)F)cc2)[C@@H](C)CN([C@H](C)CO)C(=O)c2cc(NC(=O)Nc3ccc(C(F)(F)F)cc3)ccc2O1	4	62
C[C@@H]1CN([C@@H](C)CO)C(=O)c2cccc(NC(=O)c3cnccn3)c2O[C@@H]1CN(C)Cc1ccc(Cl)c(Cl)c1	7	-58
COc1ccc(C#Cc2ccc([C@H]3[C@H](CO)N4CCCCN(C(=O)Nc5ccccc5F)C[C@@H]34)cc2)cc1	-8	-75
C[C@@H]1CN([C@H](C)CO)C(=O)Cc2cc(NS(=O)(=O)c3ccc(Cl)cc3)ccc2O[C@H]1CN(C)Cc1ccc(C(=O)Nc2ccccc2N)cc1	1	-41
C[C@@H]1CCCCO[C@H](CN(C)C(=O)Nc2cccc3ccccc23)[C@H](C)CN([C@@H](C)CO)C(=O)c2cc(NC(=O)C3CCCCC3)ccc2O1	9	-73
O=C(C[C@H]1C=C[C@H](NC(=O)Nc2ccc(C(F)(F)F)cc2)[C@H](CO)O1)NCc1cccc(F)c1	x	10
COc1ccccc1-c1ccc([C@@H]2[C@@H](C#N)N(C(=O)C3CCCCC3)[C@@H]2CO)cc1	2	-20
C[C@H]1CCCCO[C@@H](CN(C)S(=O)(=O)c2cn(C)cn2)[C@@H](C)CN([C@@H](C)CO)C(=O)c2cc(NC(=O)Nc3ccc(C(F)(F)F)cc3)ccc2O1	x	-71
C[C@@H]1CN([C@@H](C)CO)C(=O)c2cccc(NC(=O)CCCCCC(=O)Nc3ccccc3N)c2O[C@@H]1CN(C)S(=O)(=O)c1ccccc1	-4	-90*
COc1ccc(S(=O)(=O)Nc2ccc3c(c2)C(=O)N([C@@H](C)CO)C[C@@H](C)[C@@H](CN(C)S(=O)(=O)c2ccc(Cl)cc2)OCCCC[C@H](C)O3)cc1	10	-85*
O=C(Nc1ccccc1F)N1CC(=O)N2[C@H](CO)[C@@H](c3ccc(-c4ccccc4)cc3)[C@H]2C1	-7	-84*
C[C@@H]1CN([C@@H](C)CO)C(=O)c2cc(C#CCN(C)C)cnc2O[C@@H]1CN(C)C(=O)c1cccnc1	-2	63
CCCc1cn([C@H]2C[C@@H]3O[C@H](CO)CC[C@@H]3O[C@@H]2CCc2ccc(-c3ccc(OC)cc3)cc2)nn1	13	-83*
C[C@@H]1CN([C@@H](C)CO)C(=O)c2c(c3ccccc3n2C)-c2ccccc2CO[C@@H]1CN(C)Cc1ccc(Cl)c(Cl)c1	11	-87*
C[C@H]1CN([C@@H](C)CO)C(=O)c2cccc(NC(=O)C3CC3)c2O[C@@H]1CN(C)Cc1ccc(C(=O)Nc2ccccc2N)cc1	0	-54
CO[C@H]1CN(C)C(=O)c2ccc(NC(=O)c3ccc(-c4ccccc4)cc3)cc2OC[C@H](C)NC[C@H]1C	x	-74
C[C@@H]1CN([C@H](C)CO)C(=O)c2cc(NC(=O)Cc3ccccc3)ccc2O[C@@H]1CN(C)Cc1ccc(C(=O)Nc2ccccc2N)cc1	0	-85*
